Source: PubChem
The list is not random: actives were taken first. Their share in the collection is about 5%.
USP2a inhib = USP2a (human) protease inhibition | O75604 | USP2a enzymatic assay, qHTS inhibition | Potency, µM (doses to about 38.3 µM), actives largely listed as inhibitors | 60,000 compounds, 0.1% hits | AID 927; also: nearly all actives have a fitted effect of over 60% in size
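Inhibition is measured in a cell-free coupled assay with 20 nM USP2 core, 20 nM Ub-PLA2 and 20 uM NBD C6-HPC, 2.5 h incubation. Activity normalized to NEM control.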
TSHR ag = agonists of human thyroid stimulating hormone receptor | P16473 | HEK293-CNG-TSHR cells (CNG channel as cAMP sensor), membrane potential dye, cAMP | Potency, µM (series often up to 57.1 µM), usual class: activators | 73,000 compounds, 0.48% hits; active = well fitted activation curve with a large enough effect in the main read-out, with a control signal flat, not every such curve was filed as active; inconclusive = small, poorly fitted or top-dose-only effect, or a change in a side signal; inactive = no such curve, though single readings can be large or run the other way; reference of the percent scale not stated here;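 also: the control signal comes from parental cells without the receptor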
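cAMP rise detected as CNG-channel membrane depolarization by fluorescent dye (emission 590 nm), 30 min after compound, following 60 min dye loading containing 100 uM RO 20-1724 at room temperature. Cells: TSHR/CNG HEK 293, with parental CNG HEK 293 as control.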
HEK293 cAMP cs = parental HEK293 cAMP activation (counter-screen); parental HEK293 CNG cAMP sensor, membrane potential fluorescence; Potency, µM (highest dose often 57.1 µM), hits mostly activators; 73,000 compounds, 2.5% hits; AID 938; also: nearly all actives have a fitted effect of over 55% in size
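Parental HEK 293 cells stably expressing a modified CNG channel (no TSHR) report cAMP rise as membrane depolarization. Membrane potential dye with 100 uM RO 20-1724 was loaded for 60 min at room temperature, then compound added for 30 min; fluorescence read at 590 nm.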
Caspase-7 inhib = allosteric or competitive inhibitors of human caspase-7 | 75,000 compounds, 0.02% hits | P55210 | recombinant caspase-7, Ac-DEVD-AFC fluorescence rate | Potency, µM (highest dose often 57.5 µM), most hits filed as inhibitors; active = well fitted inhibition curve with a large enough effect in the main read-out, with a control signal flat, not every such curve was filed as active; inconclusive = small, poorly fitted or top-dose-only effect, or a change in a side signal
Target sequence (P55210 24-198 limits assumed): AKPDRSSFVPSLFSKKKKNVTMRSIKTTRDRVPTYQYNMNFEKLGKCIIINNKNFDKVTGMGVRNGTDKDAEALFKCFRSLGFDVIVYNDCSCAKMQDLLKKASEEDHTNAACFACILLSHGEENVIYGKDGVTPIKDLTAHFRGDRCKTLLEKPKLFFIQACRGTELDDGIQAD
Target sequence (P55210 207-303 limits assumed): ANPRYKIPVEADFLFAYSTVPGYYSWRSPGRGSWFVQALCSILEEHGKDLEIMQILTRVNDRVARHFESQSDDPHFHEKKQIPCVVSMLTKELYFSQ
Casp1 inh = blocks human caspase-1 allosterically or competitively; P29466; Caspase-1 enzyme, Ac-WEHD-AFC fluorogenic rate; Potency, µM (titrated, usually from 57.5 µM), most hits filed as inhibitors; 75,000 compounds, 0.03% hits; AID 900
Target sequence (P29466 120-297 limits assumed): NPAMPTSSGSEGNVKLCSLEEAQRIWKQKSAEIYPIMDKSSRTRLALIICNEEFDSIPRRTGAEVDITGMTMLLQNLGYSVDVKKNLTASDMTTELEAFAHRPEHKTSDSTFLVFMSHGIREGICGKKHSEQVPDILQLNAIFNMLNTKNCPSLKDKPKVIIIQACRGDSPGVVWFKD
Target sequence (P29466 317-404 limits assumed): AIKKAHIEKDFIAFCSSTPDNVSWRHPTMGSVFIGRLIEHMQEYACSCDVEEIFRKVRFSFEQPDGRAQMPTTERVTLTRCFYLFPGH
CRE Fsk mod = modulators of forskolin-stimulated CRE signaling in CHO cells | Potency, µM (titrated, usually from 38.2 µM), usual class: activators | 71,000 compounds, 2.5% hits | CHO CRE-bla reporter (cAMP response element driving beta-lactamase), forskolin EC10, beta-lactamase ratio; active = well fitted activation curve with a large enough effect in the signal ratio, with a control signal flat, not every such curve was filed as active; inconclusive = small, poorly fitted or top-dose-only effect, or effect the other way, or a change in a side signal; the % refers to the signal ratio
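The 460nm/530nm emission ratio after CCF4 loading defined %Activity, from which AC50 values were obtained. CRE-bla CHO cells received compound dilution series together with an EC10 level of NKH 477 for 3 hours at 37 degrees Celsius.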
Large screens that a line does not name were inactive; ! = not confirmed by another sample. Unless noted, calls follow the shape of the dose curve; as a rule, active = well fitted curve in the direction sought with a large enough effect; inconclusive = small, poorly fitted or top-dose-only effect, or another doubt; inactive = no such curve, though single readings can be large; an effect the other way counts as inactive or inconclusive.

CCOC(=O)C1C(=O)CC(C)(O)C(C(=O)OCC)C1/C=C/c1ccccc1 (stereo unspecified)	TSHR ag inconclusive, HEK293 cAMP cs 5µM
O=C(OCc1nnc(-c2ccccc2)o1)c1cn(-c2ccccc2)nc1-c1ccccc1	CRE Fsk mod inconclusive
CCOC(=O)OCC1OC(c2ccccc2)C=CC1Oc1ccc2oc(=O)cc(C)c2c1 (stereo unspecified)	none (no result: USP2a inhib, CRE Fsk mod)
COc1ccc(C2=NOC(C(=O)NCc3ccc(F)cc3)C2)cc1OC (stereo unspecified)	CRE Fsk mod 12.6µM
CCOc1ccccc1Nc1ccc(N)cc1S(=O)(=O)O	none (no result: USP2a inhib)
Cc1cc(-c2cc(C)c(O)c(C(C)(C)C)c2)cc(C(C)(C)C)c1O	none (no result: USP2a inhib)
Nc1nc(Cl)cc(NCCO)n1	none (no result: USP2a inhib)
O=C(O)c1c[nH]c2c(ccc3[nH]cc(C(=O)O)c(=O)c32)c1=O	none (no result: USP2a inhib)
COCCn1nnnc1C(c1ccc(OC)cc1OC)N1CCN(c2ccccc2F)CC1 (stereo unspecified)	TSHR ag inconclusive, HEK293 cAMP cs 25.1µM
O=c1cnnc(SCCc2ccccc2)[nH]1	TSHR ag inconclusive, HEK293 cAMP cs 31.6µM, Caspase-7 inhib inconclusive, Casp1 inh inconclusive
N=c1c(S(=O)(=O)c2ccc(Cl)cc2)cc2c(=O)n3ccccc3nc2n1CCN1CCOCC1	TSHR ag inconclusive, HEK293 cAMP cs inconclusive, Caspase-7 inhib inconclusive, CRE Fsk mod inconclusive (no result: Casp1 inh)
CC(C)Oc1cccc(C(=O)Nc2ccccc2N2CCOCC2)c1	TSHR ag inconclusive, HEK293 cAMP cs inconclusive, CRE Fsk mod inconclusive
CCCCCCn1c(N(CC)CC)nc2c1c(=O)[nH]c(=O)n2C	CRE Fsk mod 10µM
Cc1cc(-c2nnco2)c(C)n1-c1ccccc1	TSHR ag inconclusive, HEK293 cAMP cs 20µM, CRE Fsk mod inconclusive
O=[N+]([O-])c1ccc(Cl)cc1Cl	TSHR ag inconclusive (no result: USP2a inhib)
O=C(Nc1ccc(Cl)cc1C(=O)O)c1ccc2c(c1)C(=O)N(Cc1ccco1)C2=O	none
O=C(c1ccco1)c1cn(CC(=O)N2CCCc3ccccc32)c2ccccc12	USP2a inhib inconclusive, TSHR ag inconclusive, HEK293 cAMP cs 25µM
CC(=O)NCCNc1nc(-c2ccc(C(=O)N(C)C)cc2)nc2ccccc12	CRE Fsk mod inconclusive
CCN1C(=O)c2cccc3c(NC(=O)c4ccc5c(c4)OCCO5)ccc1c23	CRE Fsk mod 2.5µM (no result: TSHR ag)
CCOC(=O)c1oc2ccccc2c1NC(=O)COC	CRE Fsk mod inconclusive
C[C@@H]1CCCC(CC(=O)O)(CC(=O)O)C1	none (no result: USP2a inhib)
CCOc1ccc(Cc2nccc3cc(OCC)c(OCC)cc23)cc1OCC	TSHR ag inconclusive, HEK293 cAMP cs inconclusive, CRE Fsk mod 1.26µM
C=COCC1CN2C(CCC(C)C2c2ccc(Br)cc2)C(=O)O1 (stereo unspecified)	TSHR ag inconclusive, HEK293 cAMP cs inconclusive (no result: USP2a inhib, CRE Fsk mod)
CN[C@H](CC(=O)O)C(=O)O	TSHR ag 0.79µM!
O=C(CSc1nnc(-c2ccc(Br)cc2)o1)Nc1cccc2ccccc12	TSHR ag 0.0398µM
O=C(Nc1scc(-c2ccccc2)c1C(=O)O)c1ccco1	USP2a inhib inconclusive, TSHR ag inconclusive, HEK293 cAMP cs inconclusive
COc1cccc2c1C(=O)c1c(O)c3c(c(O)c1C2=O)C[C@@](O)(C(=O)CO)C[C@H]3O[C@H]1C[C@@H](N)[C@H](O)[C@@H](C)O1.[W]	none (no result: USP2a inhib)
CCOC(=O)C1=C(N)OC2=C(C(=O)CC(C)(C)C2)C1c1cccnc1 (stereo unspecified)	TSHR ag inconclusive, HEK293 cAMP cs inconclusive
CN(C)c1ccc(-c2cc(-n3ccnc3)ncn2)cc1	Caspase-7 inhib inconclusive, Casp1 inh inconclusive, CRE Fsk mod 10µM
COc1ccc(C(=O)Nc2cccc(C)c2)cc1S(=O)(=O)N1CCOCC1	TSHR ag inconclusive, HEK293 cAMP cs inconclusive
Cc1ccccc1Cc1c(C)nc2c(C(=O)N3CCN(Cc4ccc5c(c4)OCO5)CC3)cnn2c1C	TSHR ag inconclusive, HEK293 cAMP cs 20µM
CN(C)c1ccc(-c2nc(N(C)Cc3ccco3)c3ccccc3n2)cc1	Casp1 inh inconclusive, CRE Fsk mod inconclusive
Cc1csc(Sc2nc3c(c(=O)[nH]c(=O)n3C)n2Cc2ccccc2Cl)n1	none
COC(=O)C1=C(N)OC2=C(C(=O)CC(C)(C)C2)C1c1cccs1 (stereo unspecified)	TSHR ag inconclusive, HEK293 cAMP cs 3.16µM
Cc1nn(-c2ccccc2)c2c1/C(=N/O)CC(C)(C)C2	TSHR ag inconclusive, HEK293 cAMP cs 25.1µM, CRE Fsk mod inconclusive
CCOc1ccc(Nc2oc(-c3cccs3)nc2C#N)cc1	CRE Fsk mod 12.6µM
C[C@@H]1NC(=O)C/C=C\[C@@H](C)[C@@H]2C=C[C@H](O)[C@@H](COC(=O)[C@H](C)NC(=O)C/C=C\[C@@H](C)[C@@H]3C=C[C@H](O)[C@@H](COC1=O)O3)O2	none (no result: USP2a inhib, CRE Fsk mod)
O=C(CN(CCc1ccccc1)C(=O)Cn1nnc(-c2cccs2)n1)NCc1ccco1	TSHR ag inconclusive, HEK293 cAMP cs 25.1µM
N#Cc1nc(-c2cccs2)oc1N1CCN(c2ccccc2)CC1	TSHR ag inconclusive, HEK293 cAMP cs 20µM, CRE Fsk mod inconclusive
CC(C)CC(c1nnnn1C(C)C)N1CCN(c2cccc(Cl)c2)CC1 (stereo unspecified)	TSHR ag inconclusive, HEK293 cAMP cs 1µM
COc1ccccc1CNc1ncnc2nc[nH]c12	TSHR ag inconclusive, HEK293 cAMP cs inconclusive (no result: USP2a inhib)
CCN1CCN(C(=O)c2cnn3c(C(F)F)cc(-c4ccc(C)cc4)nc23)CC1	TSHR ag inconclusive, HEK293 cAMP cs 16µM
COc1cccc(-c2nc(=S)c3c(n2Cc2ccco2)CCCC3)c1	TSHR ag inconclusive, HEK293 cAMP cs inconclusive
Cc1nc(SCC(=O)Nc2ccc(C)c(F)c2)c2oc3ccccc3c2n1	TSHR ag inconclusive, HEK293 cAMP cs inconclusive, CRE Fsk mod 0.63µM
Nc1nonc1-c1nc2ccccc2n1CC(=O)NC1CCCC1	TSHR ag inconclusive, HEK293 cAMP cs 6.3µM, CRE Fsk mod inconclusive
CC[C@]1(O)C[C@H]2CN(CCc3c([nH]c4ccccc34)[C@](C(=O)OC)(c3cc4c(cc3OC)N(C)[C@@H]3[C@](O)(C(=O)OC)[C@H](OC(C)=O)[C@]5(CC)C=CCN6CC[C@]43[C@@H]65)C2)C1	CRE Fsk mod 0.631µM (no result: TSHR ag)
COc1cccc(CNc2nc3ccccc3n2CCN2CCCCC2)c1OC	CRE Fsk mod 10µM
COc1ccc(C2=NOC(C(=O)Nc3cc(C)nn3-c3ccccc3)C2)cc1OC (stereo unspecified)	CRE Fsk mod 2.51µM (no result: USP2a inhib)
C/C1=C2N=C(/C=C3N=C(/C(C)=C4\[N-]C(C)(C5N=C1C(C)(CCC(=O)NCC(C)OP(=O)([O-])O[C@H]1C(O)C(n6cnc7cc(C)c(C)cc76)O[C@@H]1CO)C5CC(N)=O)C(C)(CC(N)=O)C4CCC(N)=O)C(C)(CC(N)=O)C\3CCC(N)=O)C(C)(C)C/2CCC(N)=O.[CH2-]C1OC(n2cnc3c(N)ncnc32)C(O)C1O.[Co] (stereo partly specified)	USP2a inhib 3.16µM, Casp1 inh inconclusive (no result: TSHR ag, HEK293 cAMP cs, CRE Fsk mod)
CC12C=C(/C=C/C=C/c3ccco3)C(C)(C1)C(/C=C/c1ccco1)CC2=O (stereo unspecified)	none (no result: USP2a inhib, CRE Fsk mod)
O=C(COc1ccccc1)Nc1cccc(-c2nnc(-c3ccccc3)o2)c1	TSHR ag inconclusive, HEK293 cAMP cs 25.1µM
COc1cccc(C2=NOC(C(=O)NCc3ccc(F)cc3)C2)c1 (stereo unspecified)	TSHR ag inconclusive, HEK293 cAMP cs inconclusive, CRE Fsk mod 12.6µM
CCOC(=O)c1ccccc1NC(=O)CN1C(=O)c2ccccc2S1(=O)=O	none
